{"source": "PubChem BioAssay AID1458", "about": "(National Center for Advancing Translational Sciences (NCATS), 2008)", "note": "Out of some 210,000 compounds screened, about 5,900 (2.8%) were called active. About 5% were inconclusive and are not listed. Many of the other results were omitted from the sample, so actives are more common in it than they were. Values without a mark were called inactive. The call rests on the fitted dose curve; in most records, active means well fitted activation curve with a large enough effect; inconclusive means small, poorly fitted or top-dose-only effect; inactive means no such curve, though single readings can be large or run the other way. Potency means the concentration at half of the fitted maximal effect."}
{"experiment": "qHTS Assay for Enhancers of SMN2 Splice Variant Expression; further: nearly all actives have a fitted effect of over 55% in size; on activity change, positive = activation: % of control where 0% means no effect", "settings": "HEK293 SMN2-luciferase splicing reporter, luminescence, 30-36 h; series mostly up to 46.1 µM; activity change, positive = activation: at the top concentration", "from_the_text": "NIH Chemical Genomics Center [NCGC] NIH Molecular Libraries Probe Production centers Network [MLPCN] MLPCN Grant: R03 MH084179-01 Assay Submitter (PI): Elliot Androphy NCGC Assay Overview: Spinal muscular atrophy (SMA) is caused by insufficient levels of the survival motor neuron protein SMN. The SMN locus on chromosome 5q13 contains two inverted copies of SMN called SMN1 and SMN2 which are 99% identical at the amino acid level. SMN1 is a fully functional protein and SMN2 skips exon 7 90% of the time. Skipping of exon 7 produces non-functional protein product. 10% of the SMN2 protein includes exon 7 and is fully functional. In the SMA disease state, mutations in the SMN1 locus are the cause of the disease state. Because only 10% of SMN2 is of the fully functional form, it is not sufficient to overcome the deficiency produced by the loss of the SMN1 product. A therapy that either increase the amount of SMN2 product made or to increase the inclusion of exon 7 has been proposed for the treatment of SMA. We have designed an assay to identify small molecules that can increase the amount of functional SMN2 product by appending a luciferase reporter gene after the native SMN2 gene, such that inclusion of exon 7 in the expressed product places the luciferase sequence in frame, thus generating functional luciferase enzyme.\nNCGC Assay Protocol Summary: This screen utilizes a luciferase reporter gene assay, combining the promoter and splicing based cassettes in tandem with the major portion of the native SMN2 cDNA, and then transfected into HEK293 cells. Compounds that increase luciferase signal presumably enhance expression of the functional SMN2 splice variant. Passaging media contained DMEM w/ glutamax (+phenol red) 10% FCS, 1x pen/strep, 200 ug/ml hygro, 1x sodium pyruvate. Assay media contained DMEM w/ glutamax (-phenol red) 10% FCS, 1x pen strep, 1x pyruvate Sequence, Parameter, Value, Description (1) Cells, […], 2000 cells/well, 1536 TC treated White solid bottom plate (2) Time, 10-12 hours, 37C 5% CO2 (3) Compound, 23 nl, MLSMR Library (4) Control Compound, 23 nL, Sodium butyrate st 4.5mM (final) conc (5) Time, 30-36 hours, 37C 5% CO2 (6) Reagent, 3 ul, One Glo (TM) from Promega (7) Time, 5-15 minutes, Room temp (8) Detector, Viewlux: luminescent read, 60 second integration, high speed 2x binning Keywords: Spinal muscular atrophy, SMA, SMN2, high throughput screening, MLSMR, MLPCN, NIH Roadmap, qHTS and NCGC"}
{"smiles": "CC(C)Oc1ccc(NC(=O)c2cc3ccccc3o2)cc1", "Potency": "2.51 µM (active)"}
{"smiles": "CCCCCCCCCc1ccc(OCCOCCOCCOCCOCCOCCOCCOCCOCCO)cc1", "activity change, positive = activation": "-96.9%"}
{"smiles": "Cn1c(=O)oc2cc(S(=O)(=O)N3CCC(C(=O)Nc4ccc(OC(F)(F)F)cc4)CC3)ccc21", "activity change, positive = activation": "-41.6%"}
{"smiles": "O=C(Nc1cccc(F)c1)N1CC[C@@]2(CCCN(C(=O)Oc3ccccc3)C2)C1", "activity change, positive = activation": "-46.3%"}
{"smiles": "COc1cccc(C(=O)Nc2ccc(-c3cc(C(F)(F)F)nn3-c3ccccc3)cc2)c1", "activity change, positive = activation": "-70.6%"}
{"smiles": "CC(C)(C)c1ccc(OC(=O)N2CCCCC2)cc1", "Potency": "12.6 µM (active)"}
{"smiles": "CC(C)(C)C(O)(CCc1ccc(Cl)cc1)Cn1cncn1", "note": "(stereo not given)", "activity change, positive = activation": "9.38%"}
{"smiles": "O=C(OCC1O[C@@H](OC(=O)c2cc(O)c(O)c(O)c2)[C@@H](OC(=O)c2cc(O)c(O)c(O)c2)[C@@H](OC(=O)c2cc(O)c(O)c(O)c2)[C@@H]1OC(=O)c1cc(O)c(O)c(O)c1)c1cc(O)c(O)c(O)c1", "note": "(stereo not given in full)", "activity change, positive = activation": "-42.8%"}
{"smiles": "O=C(OCC(=O)c1cccs1)C1=COCCO1", "Potency": "14.1 µM (active)"}
{"smiles": "C[N+](C)(C)CCOP(=O)([O-])OC[C@H](O)CO", "activity change, positive = activation": "-39.5%"}
{"smiles": "CC(C)=CCC[C@]1(C)[C@@H](CC=C(C)C)C[C@@]2(CC=C(C)C)C(=O)[C@]1(C(=O)C(C)C)C(=O)C(CC=C(C)C)=C2O", "activity change, positive = activation": "-64.9%"}
{"smiles": "CO[C@@H]1C[C@@H](C[C@H]2CC[C@H](C)[C@@H]([C@@H](C)C(=O)O)O2)O[C@]2(O[C@](C)([C@H]3CC[C@@](C)(C4OC([C@H]5O[C@@](O)(CO)[C@H](C)C[C@@H]5C)C[C@@H]4C)O3)C[C@H]2C)[C@@H]1C", "note": "(stereo not given in full)", "activity change, positive = activation": "-100%"}
{"smiles": "NCC[Se][Se]CCN", "activity change, positive = activation": "-13.3% [at 9.22 µM]"}
{"smiles": "CC(=O)c1c(O)c(C)c(O)c(Cc2c(O)c3c(c(C(=O)/C=C/c4ccccc4)c2O)OC(C)(C)C=C3)c1O", "Potency": "inactive"}
{"smiles": "CC(=O)Oc1ccccc1C(=O)Nc1ncc([N+](=O)[O-])s1", "Potency": "12.6 µM (active)"}
{"smiles": "c1ccc(Cc2nn3c(Cn4cnc5ccccc54)nnc3s2)cc1", "activity change, positive = activation": "-70.4%"}
{"smiles": "CC[C@]1([C@H]2O[C@@H]([C@@H]3O[C@](O)(CO)[C@@H](C)C[C@H]3C)C[C@H]2C)CC[C@@H]([C@]2(C)CC[C@@]3(C[C@@H](O)[C@@H](C)[C@@H]([C@H](C)[C@H](OC)[C@H](C)C(=O)O)O3)O2)O1", "activity change, positive = activation": "-29.3% [at 20.6 µM]"}
{"smiles": "Cc1ncoc1C(=O)NCCC(c1ccccc1)c1ccccc1", "activity change, positive = activation": "-50.5%"}
{"smiles": "O=C(Nc1cccc(OC(=O)N2CCCCC2)c1)N1CCOCC1", "activity change, positive = activation": "-21.1%"}
{"smiles": "N#CC(C#N)=Cc1cc(O)c(O)c([N+](=O)[O-])c1", "activity change, positive = activation": "8.15%"}
